Results as given in PubChem BioAssay (NCI).
Compounds without any hit were thinned out: in the full panel of roughly 83,000, 20% have a hit.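 Each cell line was grown in a 96-well plate and treated with one concentration of compound for 48 hours. Values below 10 were considered active.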 Unmarked numbers belong to inactive results. The source made the active and inactive calls.

Each compound was assayed on SNB-19 CNS (assay: NCI-60 one-dose screen, 48 h (100 = growth as untreated, 0 = no growth, -100 = all killed)). Conditions: 10 µM unless noted.

Structure (SMILES) | growth
OCCCCc1nccc2c1[nH]c1ccccc12 | 110%
CCCn1nc(-c2ccccc2)c2c(-c3ccccc3)onc2c1=O | 77.2%
Cc1cc(N(CCCNc2ccnc3cc(Cl)ccc23)Cc2ccccn2)nc(N2CCCC2)n1 | 91.2%
C=C(C)[C@@H]1CC[C@]2(CN)CC[C@]3(C)[C@H](CC[C@@H]4[C@@]5(C)CCC(N)[C@@](C)(CO)[C@@H]5CC[C@]43C)[C@@H]12 (stereo partly drawn) | -10.5% (active)
COc1ccc(-n2ncn(CCCCCCn3cnn(-c4ccc(OC)cc4)c3=O)c2=O)cc1 | 90.3%
O=C(NC1CCOCC1)c1ccc2c(c1)CN(c1ncc(Cc3cccc(-n4cccn4)c3)s1)CC2 | 95.7%
C=C(CNCCc1ccc(O)cc1)[C@@H]1CC[C@]2(COC3CCCCO3)CC[C@]3(C)[C@H](CC[C@@H]4[C@@]5(C)CCC(NCCO)C(C)(C)[C@@H]5CC[C@]43C)[C@@H]12 (stereo partly drawn) | -93.9% (active)
Cc1c(C(=O)O[C@H]2[C@@H]3[C@H](C)CC[C@H]3[C@]3(C)O[C@@]2(C2CCCCC2)C[C@H]3OC(=O)CO)ccc2ccccc12 | 60.8%
COc1ccc(Oc2nc(Nc3ccc(N4CCCCC4)nc3)ncc2NC(=O)c2cc(OC)cc(OC)c2)cc1 | 41.5%
O=C(Oc1ccc[nH]c1=O)c1cc([N+](=O)[O-])cc([N+](=O)[O-])c1 | 114%
Cc1cc(N2CCCCC2)nc(N(CCNc2ccnc3cc(Cl)ccc23)Cc2ccccn2)n1 | 75%
CCCCOc1ccc(NC(=O)n2nc(N=NN(C)C)c3ccc(Cl)cc32)cc1 | 106%
O=C1NN(C(=O)c2ccc(O)cc2)C(c2ccccc2)=N/C1=C\c1cn(-c2ccccc2)nc1-c1ccccc1 | 92.5%
COC(=O)/C(=C\c1ccc(OC)cc1)C(=O)N1c2ccccc2Sc2ccccc21 | 66.9%
COc1ccc(Oc2nc(Nc3ccc(N4CCOCC4)nc3)ncc2NC(=O)c2cc(OC)cc(OC)c2)cc1 | 80.6%
NC(=O)c1c(NC(=O)c2ccc(C(F)(F)F)cc2Cl)sc2c1CCC(=O)C2 | 14%
O=C(NCCOCCOCCOCCNC(=O)c1cc2c(o1)C(=O)c1ccccc1C2=O)NC12CC3CC(CC(C3)C1)C2 | -2.04% (active)

Structure (SMILES) | growth
COC(=O)c1ccc(CSc2nnc(-c3ccncc3)o2)cc1 | 110%
CCCc1nc2ccccn2c1Nc1ccc(C(=O)NO)cc1 | 85%
Fc1ccc(Nc2ccc3cc(OCCCN4CCOCC4)ccc3n2)cc1F | 64.9%
C=C1c2c(C)nn(-c3ccc(S(N)(=O)=O)cc3)c2N(C)C23CC1C1(C)c4c(C)nn(-c5ccc(S(N)(=O)=O)cc5)c4N(C)C(C)(CC12)C3 (stereo not drawn) | 43%
C=C1c2c(C)nn(-c3ccc(NC(C)=O)cc3)c2N(C)C23CC1C1(C)c4c(C)nn(-c5ccc(NC(C)=O)cc5)c4N(C)C(C)(CC12)C3 (stereo not drawn) | 43.6%
C[C@@H]1CC[C@@H]2[C@@H]1[C@H](OC(=O)c1ccc3ccccc3c1)[C@]1(C3CCCCC3)C[C@@H](OC(=O)CO)[C@@]2(C)O1 | 84.1%
CC(C)(C)c1ccc(C(=O)Nc2sc3c(c2C(N)=O)CCC(=O)C3)cc1 | 15.2%
N=c1ccn2c(n1)OC1C(O)C(CO)OC12 (stereo not drawn) | 44%
NC(=Nc1ccc(N)cc1)C(N)=Nc1ccc(N)cc1 | 102%
COc1ccc(/C=C(\C#N)n2nnc3cc(F)c(F)cc32)c(OC)c1OC | 82.9%
C=C1c2c(C)nn(-c3ccc(O)cc3)c2N(C)C23C[C@@H]1C1(C)c4c(C)nn(-c5ccc(O)cc5)c4N(C)C(C)(C[C@H]12)C3 (stereo partly drawn) | 48.7%
CSc1ccc(Cl)c(C(=O)Nc2sccc2C(N)=O)c1 | 80.6%
C=C1c2c(C)nn(-c3ccc(N)cc3)c2N(C)C23CC1C1(C)c4c(C)nn(-c5ccc(N)cc5)c4N(C)C(C)(CC12)C3 (stereo not drawn) | 80.7%
CC(=O)Nc1ccc2c(c1)Cc1c(F)cccc1-2 | 107%
C=C(C)[C@@H]1CC[C@]2(CNCCO)CC[C@]3(C)[C@H](CC[C@@H]4[C@@]5(C)CCC(N)[C@@](C)(CO)[C@@H]5CC[C@]43C)[C@@H]12 (stereo partly drawn) | 29.8%
Cc1cnc(Nc2ccc(OCCN3CCCC3)cc2)nc1NCc1ccco1 | 94.4%
